Data taken from PubChem BioAssay (NCI).
About 83,000 compounds went through this panel and 20% of them were active in at least one assay; those are over-represented in the sample as a whole.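 How to read the values: 0–100, growth inhibition (40 = 60% inhibited); 0, no net growth; -100 to 0, cell death (-40 = 40% of starting cells died; -100 = all dead).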 A number with no mark means an inactive call. Calls of active or inactive are those of the source. The calls were made as follows: active = growth percent below 10; inactive = the rest.

Each molecule was assayed on MDA-MB-468 breast (assay: NCI-60 one-dose screen, 48 h (100 = growth as untreated, 0 = no growth, -100 = all killed)). Settings: 10 µM unless noted.
`O=C1NC(=O)c2cc([N+](=O)[O-])ccc21` showed a growth of 96.1%. With `CCOC(=O)c1noc2c1CCc1c-2cn(Cc2ccc(OC)cc2)c1-c1cc(OC)c(OC)c(OC)c1` the growth was 6.06% (active). Molecule `CCC(=O)c1cc([N+](=O)[O-])c(Br)s1` has a growth of 74.6%. Molecule `COc1ccc(-c2cc3c4c(nc5ccccc5c4c2)CC(c2cc(OC)c(OC)c(OC)c2)O3)cc1` (stereo not given) has a growth of 26.6%. In the case of `O=C(CN1CCNCC1)N1CCOCC1`, the growth is reported as 117%.
